# Screens from PubChem BioAssay.
# SARS PLpro yeast = blocks SARS-CoV papain-like protease in a yeast assay; S. cerevisiae expressing SARS-CoV PLpro, growth rescue; Potency, µM (series often up to 32.9 µM), without a hit: top-dose activity, positive = growth rescue, hits mostly activators; 0.19% of 330,000 active; also: potency is read from the fitted curve at half-maximal effect; 0% is about no effect; nearly all actives have a fitted effect of over 55% in size
# AMA1 RON2 block = inhibitors of Plasmodium falciparum AMA1-RON2 interaction | AlphaScreen AMA1-biotinylated RON2 peptide binding | Potency, µM (top dose mostly 58.2 µM), without a hit: at the highest dose activity change, negative = inhibition, actives largely listed as inhibitors | 0.2% of 360,000 active | AID 720542; active = well fitted inhibition curve with a large enough effect; inconclusive = small, poorly fitted or top-dose-only effect; inactive = no such curve, though single readings can be large or run the other way;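 also: potency is read from the fitted curve at half-maximal effect; 0% = vehicle wells and -100% = peptide control; nearly all actives have a fitted effect of over 45% in size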
#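 AMA1 (3D7) with his tag at 25 nM final met compounds first, then biotinylated RON2 peptide at 25 nM; detection used donor plus acceptor beads, 10 µg/mL apiece, read by AlphaScreen after 30 min at room temperature.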
# NS1 function inh = influenza NS1 inhibition | Potency, µM (highest dose often 46.1 µM), inactives show at the highest dose activity, positive = more growth | 0.4% of 270,000 active; also: potency is read from the fitted curve at half-maximal effect; actives are rising curves; nearly all actives have a fitted effect of over 50% in size
#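 A cell-based growth assay was used: compounds that relieve NS1-induced slow growth of budding yeast raise OD600. Assay medium was yeast nitrogen base with ammonium sulphate and -URA supplement, pH 6.0, with 2% galactose.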
# NS1 inh valid = influenza NS1 function inhibition validation | AID 492980 | activity change, negative = inhibition, % at 32.9 µM | influenza NS1 function cell assay, 15-point titration | shares compounds with NS1 function inh | 1,400 tested, under 10 active; also: 0% is about no effect
# * = called active by the depositor; ? = inconclusive; . = no result given. Rows were chosen to be rich in hits. Some 0.65% of all compounds tested hit in one or more screens of this group. Unless noted, calls follow the shape of the full dose curve.
SMILES,SARS PLpro yeast,AMA1 RON2 block,NS1 function inh,NS1 inh valid
CCOCc1c(C(=O)NCc2ccccc2CN2CCCC2)oc2ccccc12,7%,-1%,.,.
CC(=O)Nc1ccc(S(=O)(=O)Nc2ncccn2)cc1,8%,-1%,14%,.
Cc1ccccc1C(=O)Nc1cc(NC(=O)c2ccccc2C)cc(C(=O)O)c1,1%,?,?,.
CC(=O)NC(c1ccc(C)cc1)c1cc([N+](=O)[O-])c2cccnc2c1O (configuration not stated),6%,-33%,4%,.
COc1ccccc1C1=CC(=O)CC(C)(C)C1=O,4%,20%,.,.
CCCCCC(=O)N1C[C@H](O)[C@@H](n2cc(COC(=O)c3ccccc3)nn2)C[C@@H]1c1ccc(OC)cc1,.,-1%,.,.
CC(C)OC(=O)/C(=C\C=C\c1ccccc1)NC(=O)c1ccccc1,?,-13%,?,-3
O=C(CNC(=S)NC(=O)c1ccccc1Br)c1ccccc1,2%,-8%,.,.
COCCNC(=O)c1cc2c(c(-c3cccc(-c4cc5ccccc5o4)c3)n1)[C@H](CCO)N(S(=O)C(C)(C)C)C2 (some centres not stated),.,4%,.,.
NC(=O)COC(=O)c1ccc(Cl)c(S(=O)(=O)N(Cc2ccccc2)c2ccc(Cl)cc2)c1,-31%,-2%,20%,.
O=C(c1ccncc1)N1CCc2ccccc2C1,-1%,-3%,1%,.
CC(C)CN(C(=O)c1ccc([N+](=O)[O-])s1)c1c(N)n(Cc2ccccc2)c(=O)[nH]c1=O,-3%,15%,.,.
CC(=O)Nc1ccc(-c2csc(NC(=O)C3CCN(S(=O)(=O)c4cccs4)CC3)n2)cc1,8%,?,13µM*,16
Cc1ccc(C(=O)OCC(=O)N2CCC(C)CC2)cc1S(=O)(=O)N1CCOCC1,.,-8%,.,.
Cc1[nH]n(-c2ccccc2)c(=O)c1N=Nc1nccs1,-30%,30%,-149%,.
O=C(c1ccco1)N1CCN(C(=S)NCc2ccc(F)cc2)CC1,?,4%,4%,.
COc1ccc(NC(=S)Nc2cccc(S(=O)(=O)N3CCCCC3)c2)cc1,0%,32%,13µM*,2
O=Cc1ccc2c(c1)CCN2Cc1ccccc1,-2%,0%,-39%,.
Cc1ccc(C2(C)NC(=O)N(CC(=O)Nc3ccc(S(=O)(=O)Nc4nccs4)cc3)C2=O)cc1 (configuration not stated),.,-23%,.,.
COc1ccc(-c2nn(-c3ccccc3)cc2/C=N/NC(=O)c2cccc(S(=O)(=O)Nc3ccccc3OC)c2)cc1,4%,24%,10µM*,5
O=c1c2c3c(sc2nc2n1CCCCC2)CCCCC3,5%,.,-1%,.
COc1ccc(Br)cc1C1CC(=O)N2CN(Cc3ccccc3)CSC2=C1C#N (configuration not stated),-1%,1%,11µM*,-16
CCc1cc2c(=O)n(Cc3ccco3)c(SCC(=O)N3CCCc4ccccc43)nc2s1,-6%,-18%,7.1µM*,5
CCN(CC)CCOC(=O)CCc1cccc2ccccc12,-13%,-4%,-6%,.
Cn1ccc2c(-c3ccc(C(F)(F)F)cc3)cc3c(c21)C1CCC3C1 (configuration not stated),.,-1%,.,.
SMILES,SARS PLpro yeast,AMA1 RON2 block,NS1 function inh,NS1 inh valid
COc1ccc(-n2c(SCC(=O)Nc3ccc([N+](=O)[O-])cc3OC)nc3ccccc32)cc1,7%,-8%,-5%,.
Cc1[nH]c(=O)n(C(C)C)c(=O)c1Br,.,0%,.,.
Cc1nc(N)ncc1CCC1OCCO1,.,-3%,.,.
O=c1cnnc(N/N=C/c2ccccn2)[nH]1,?,-4%,-1%,.
O=C(Nc1ccccc1Oc1ccccc1)c1ccc(Br)o1,-5%,2%,?,?
Cn1c(CC(=O)Nc2ccccc2F)nnc1SCC(=O)NC1=NCCS1,0%,-1%,1%,.
COc1ccc(-c2ccc(-c3nc4c(c(=O)[nH]c(=O)n4Cc4ccccc4)n3C)o2)c([N+](=O)[O-])c1,-8%,-6%,3.5µM*,-11
CCNC(=S)N1CCc2cc(OC)c(OC)cc2C1COc1ccc(OC)cc1 (configuration not stated),0%,0%,.,.
CCOc1ccc(NC(=O)CSc2nnc(Cc3csc(C)n3)o2)cc1,6%,11%,-10%,.
Cc1ccc(C(C)C)c(OCC(=O)OCC(=O)NC2CCS(=O)(=O)C2)c1 (configuration not stated),-1%,-7%,.,.
CCCc1cc(-c2n[nH]c(=S)n2CC)cs1,0%,79%,.,.
Cc1ccc(NC(=O)C2CCN(C(=O)NCc3ccccc3)CC2)cc1C,6%,1%,3%,.
Cc1cccc(Nc2cc(Cl)nc(SCC(=O)O)n2)c1C,.,.,-4%,.
Cc1cccc(C)c1-n1c(C)cc(/C=N\Nc2ccc([N+](=O)[O-])cn2)c1C,-19%,?,13µM*,-35
Cc1ccc(-c2ccc(S(=O)(=O)N3CCN(C)CC3)cc2)cc1,-2%,-9%,11µM*,-34
CC(NCc1ccc(F)cc1)C(=O)Nc1cc(S(=O)(=O)N2CCCCC2)ccc1Cl (configuration not stated),-4%,2%,.,.
O=C(CN1CCCCC1)Nc1ccccc1Oc1ccccc1,1%,7%,1%,.
O=C(CCc1c[nH]c2ccccc12)OCC(=O)c1ccccc1,.,-14%,.,.
Cc1nc2ccc(Br)cc2c2c1CC(CO)O2 (configuration not stated),0%,-4%,0%,.
O=C(CSCC(=O)N1CCCc2ccccc21)Nc1nc(-c2ccccc2)cs1,-19%,6%,20µM*,-25
CCCOc1ccc(NC(=O)CC2C(=O)N(Cc3ccccc3)C(=S)N2Cc2cccs2)cc1 (configuration not stated),11%,5%,3.5µM*,-12
CCn1c(C)cc(/C=C2/NC(=O)N(Cc3ccccc3F)C2=O)c1C,2%,-10%,12%,.
C#CCn1c(=NC(=O)c2ccc(S(=O)(=O)N3CCCc4ccccc43)cc2)sc2cc(S(N)(=O)=O)ccc21,9%,7%,11µM*,18
C(=N\N1CCN(Cc2cccc3ccccc23)CC1)/c1cccnc1,4%,?,10µM*,-5
COC(=O)CN1C(=S)N(Cc2ccccc2)C(=O)C1CC(=O)Nc1ccc(Br)cc1 (configuration not stated),-30%,-5%,11µM*,-31
O=C(COC(=O)/C=C/c1ccccc1[N+](=O)[O-])Nc1ccc(S(=O)(=O)N2CCOCC2)cc1,3%,-10%,.,.
